The values that follow come from PubChem BioAssay.

In assay [1] the test system is Human papillomavirus type 1a protein E7 (residues 44-93). In words: small molecules binding HPV E7 44-93 – biochemical, small-molecule microarray, residues 44-93, 635 nm fluorescence, primary screen (AID 1108).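 Also: E7 fragment applied at 1 µg/mL in TBST for 1 h at 4 C; score combines spot fluorescence with its signal to noise ratio.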 As to conditions: fluorescence 635 nm, higher = more signal.
The nature of assay [2]: hepatitis C replication reporter changes, two-sided – Huh7 cells, luciferase reporter, HCV replication inhibitor project, primary screen (AID 1109).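 Also: huh7 hepatoma cells harbouring a luciferase neomycin HCV replicon reporter; luciferase luminescence as measure of HCV replicon replication; test concentration not given here.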 Conditions: Huh7 HCV replicon luciferase reporter, 48 h; higher = more signal. On the technique in general: Reporter assays use an easily measured gene product as a stand-in for the process of interest.
For assay [3], the target named is Left-right determination factor 2 (Homo sapiens) (UniProt O00292). In words: small molecules binding LEFTY2 protein – biochemical, small-molecule microarray, 635 nm fluorescence scan, primary screen (AID 1110). As to conditions: higher = more signal.
Assay [4] addresses Calmodulin-1 (Homo sapiens) (UniProt P0DP23). In words: small molecules binding calmodulin-1 with EGTA – biochemical, small-molecule microarray, Cy5-labelled CALM1, profiling panel (AID 1111).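 Also: labelled calmodulin applied in Tris saline Tween buffer holding calcium plus EGTA and DTT.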 Conditions: Cy5-CALM1 binding fluorescence, higher = more signal.
Assay [5] has the same target. In words: small molecules binding Ca-loaded calmodulin-1 – biochemical, small-molecule microarray, Cy5-labelled CALM1, plus calcium, artefact control for SMM control-protein annotation, profiling panel (AID 1112).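 Also: score merges spot fluorescence with signal to noise from triplicate slides.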 Conditions: Cy5-CALM1 binding fluorescence, higher = more signal.
A short description of assay [6]: probe aWnt5a binding to arrayed compounds – biochemical, biotinylated probe, 635/667 nm fluorescence, primary screen (AID 1113).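 Also: score merges 667 nm fluorescence intensity with signal-to-noise per printed feature.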 Conditions: small-molecule microarray, higher = more signal.
A short description of assay [7]: probe aShh binding to arrayed compounds – biochemical, biotinylated probe, 635/667 nm fluorescence, primary screen (AID 1114).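 Also: probe is biotin-labelled aShh protein from a stem cell growth factor screen; measures binding of labelled protein to compounds printed on the slide; score merges feature fluorescence at 667 nm with signal-to-noise.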 As to conditions: small-molecule microarray, higher = more signal.
A short description of assay [8]: probe aNog binding to arrayed compounds – biochemical, biotinylated probe, 635/667 nm fluorescence, primary screen (AID 1115).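 Also: probe is biotinylated aNog protein used at 0.15 µg/mL for 1 h at 4 C; z-score combines 667 nm fluorescence of each spot with its signal to noise.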 Conditions: small-molecule microarray, higher = more signal.
Assay [9] deals with Torsin-1A-interacting protein 1 (Homo sapiens) (UniProt Q5JTV8). In words: compound microarray binding of lysate hLAP1 – cell lysate, small-molecule microarray, COS7 lysate, 635/667 nm fluorescence, primary screen (AID 1116). Conditions: 635 nm fluorescence, higher = more signal.
Assay [10] has as its target Alpha-bungarotoxin (Bungarus multicinctus) (UniProt P60615). In words: compounds binding labelled alpha-BTX control protein – biochemical, small-molecule microarray, Alexa647 label, 635/667 nm fluorescence, artefact control for SMM control protein annotation, profiling panel (AID 1117). Conditions: alpha-BTX-A647 binding fluorescence, higher = more signal.
Assay [11] has as its target Albumin (Bos taurus) (UniProt P02769). In words: compounds binding labelled BSA control protein – biochemical, small-molecule microarray, Alexa647 label, 635/667 nm fluorescence, artefact control for SMM control protein annotation, profiling panel (AID 1118).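 Also: score merges 667 nm emission intensity and signal-to-noise per printed compound spot.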 Conditions: BSA-A647 binding, fluorescence 635 nm, higher = more signal.
A short description of assay [12]: probe aXIP binding to arrayed compounds – biochemical, NeuroSMM set, 635/667 nm fluorescence, primary screen (AID 1119).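 Also: probe is the protein aXip251-270 applied at 1 µg/mL to compound-printed slides; binding of probe to printed compounds measured as 667 nm fluorescence plus signal to noise.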 As to conditions: small-molecule microarray, higher = more signal, called active from +8 up or from −8 down.
Assay [13] in a line: probe aNOTCH3 binding on compound microarray – biochemical, small-molecule microarray, 635/667 nm fluorescence, primary screen (AID 1120).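 Also: probe is a biotin-tagged antibody raised against NOTCH3 rather than NOTCH3 protein; score merges spot fluorescence near 667 nm with spot signal to noise.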 Conditions: higher = more signal.
Assay [14] can be described thus: probe aNOTCH2 binding on compound microarray – biochemical, small-molecule microarray, 635/667 nm fluorescence, primary screen (AID 1121).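 Also: score merges feature fluorescence read at 667 nm with its signal to noise.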 As to conditions: higher = more signal.
For assay [15], the target named is Carbonic anhydrase 2 (Homo sapiens) (UniProt P00918). In words: compounds binding carbonic anhydrase 2 – biochemical, small-molecule microarray, Alexa647-labelled CAII, profiling panel (AID 1122). As to conditions: CAII-A647 binding fluorescence, higher = more signal.
A short description of assay [16]: COS7 lysate on small-molecule microarray, probe aHis, 635 nm (AID 1123).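 Also: z-score combines 667nm fluorescence intensity with signal-to-noise per printed compound spot.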 Conditions: COS7 cell lysate, fluorescence, higher = more signal.
A short description of assay [17]: probe aLAP1 signal on lysate-treated microarray – cell lysate, small-molecule microarray, COS7 lysate, primary screen (AID 1124).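 Also: lysate comes from COS7 cells expressing LAP1 and is applied at 0.3 µg/mL; score merges spot fluorescence near 667 nm with signal-to-noise over triplicate slides.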 As to conditions: probe aLAP1, fluorescence, higher = more signal.
Assay [18] concerns Sam68 (KHDRBS1). In words: compounds binding KHDRBS1 protein – biochemical, small-molecule microarray, 635 nm fluorescence, primary screen (AID 1125).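 Also: score merges 667 nm channel intensity with signal to noise over triplicate slides.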 As to conditions: higher = more signal.
Assay [19] concerns Chordin-like protein 2 (CHRDL2). In words: compounds binding chordin-like 2 – biochemical, small-molecule microarray, 635 nm fluorescence, primary screen (AID 1126).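 Also: printed compound slides probed with Chrdl2 protein at 4 µg/mL for 1 h at 4 C; score merges 667 nm emission intensity with signal to noise over three replicate slides.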 Conditions: fluorescence 635 nm, higher = more signal.
Assay [20] deals with Concanavalin-A (Canavalia ensiformis) (UniProt P02866). In words: compounds binding concanavalin A lectin – biochemical, small-molecule microarray, Alexa647 label, 635 nm, artefact control for SMM control protein annotation, primary screen (AID 1127).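 Also: z combines 667 nm emission intensity with signal-to-noise across three replicate slides.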 As to conditions: ConA-A647 binding fluorescence, higher = more signal.

SMILES strings stand for the structures. The source made the active and inactive calls.

Sequence of Alpha-bungarotoxin (Bungarus multicinctus) (P60615 whole entry, looked up): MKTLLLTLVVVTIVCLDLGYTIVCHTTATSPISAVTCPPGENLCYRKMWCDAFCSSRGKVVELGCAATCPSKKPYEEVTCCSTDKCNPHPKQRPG
Sequence of Torsin-1A-interacting protein 1 (Homo sapiens) (Q5JTV8 whole entry, looked up): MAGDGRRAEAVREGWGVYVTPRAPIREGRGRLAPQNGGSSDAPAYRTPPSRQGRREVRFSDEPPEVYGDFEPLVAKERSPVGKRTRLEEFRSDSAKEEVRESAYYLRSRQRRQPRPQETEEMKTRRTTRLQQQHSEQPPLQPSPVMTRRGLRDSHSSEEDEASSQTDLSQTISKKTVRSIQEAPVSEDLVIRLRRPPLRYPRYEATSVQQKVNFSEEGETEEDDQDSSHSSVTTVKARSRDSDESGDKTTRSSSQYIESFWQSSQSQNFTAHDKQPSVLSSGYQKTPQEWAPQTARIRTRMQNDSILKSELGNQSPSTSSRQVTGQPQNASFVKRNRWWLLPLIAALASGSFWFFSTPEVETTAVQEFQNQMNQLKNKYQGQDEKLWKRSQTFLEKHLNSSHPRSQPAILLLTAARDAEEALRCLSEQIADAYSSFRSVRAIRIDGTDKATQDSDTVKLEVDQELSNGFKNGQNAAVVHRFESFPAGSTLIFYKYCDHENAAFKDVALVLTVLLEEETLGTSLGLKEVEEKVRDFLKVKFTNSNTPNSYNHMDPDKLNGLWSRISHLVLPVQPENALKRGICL
Sequence of Concanavalin-A (Canavalia ensiformis) (P02866 whole entry, looked up): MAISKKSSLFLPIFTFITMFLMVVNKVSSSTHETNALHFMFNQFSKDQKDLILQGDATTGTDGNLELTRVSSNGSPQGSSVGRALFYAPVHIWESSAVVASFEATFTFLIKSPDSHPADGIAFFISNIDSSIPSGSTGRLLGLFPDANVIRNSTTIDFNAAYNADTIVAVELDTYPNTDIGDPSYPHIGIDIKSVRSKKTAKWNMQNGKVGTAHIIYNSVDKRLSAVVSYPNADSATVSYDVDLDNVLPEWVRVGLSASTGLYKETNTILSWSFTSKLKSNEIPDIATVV
Sequence of Albumin (Bos taurus) (P02769 whole entry, looked up): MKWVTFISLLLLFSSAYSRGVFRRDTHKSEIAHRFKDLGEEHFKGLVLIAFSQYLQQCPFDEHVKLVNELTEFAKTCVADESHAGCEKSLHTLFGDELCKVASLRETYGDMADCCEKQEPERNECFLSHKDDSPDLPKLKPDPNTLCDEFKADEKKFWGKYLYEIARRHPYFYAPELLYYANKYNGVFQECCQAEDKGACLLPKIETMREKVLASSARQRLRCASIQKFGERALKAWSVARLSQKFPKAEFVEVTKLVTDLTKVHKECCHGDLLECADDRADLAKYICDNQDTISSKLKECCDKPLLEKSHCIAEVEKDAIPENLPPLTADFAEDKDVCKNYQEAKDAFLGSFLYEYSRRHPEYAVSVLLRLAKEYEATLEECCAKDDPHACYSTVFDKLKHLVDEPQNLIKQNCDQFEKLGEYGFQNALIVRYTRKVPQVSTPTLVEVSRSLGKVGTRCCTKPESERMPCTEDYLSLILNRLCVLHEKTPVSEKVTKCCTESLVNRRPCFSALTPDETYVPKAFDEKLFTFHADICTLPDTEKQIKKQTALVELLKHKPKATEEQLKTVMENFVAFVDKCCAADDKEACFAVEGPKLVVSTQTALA
Sequence of Left-right determination factor 2 (Homo sapiens) (O00292 whole entry, looked up): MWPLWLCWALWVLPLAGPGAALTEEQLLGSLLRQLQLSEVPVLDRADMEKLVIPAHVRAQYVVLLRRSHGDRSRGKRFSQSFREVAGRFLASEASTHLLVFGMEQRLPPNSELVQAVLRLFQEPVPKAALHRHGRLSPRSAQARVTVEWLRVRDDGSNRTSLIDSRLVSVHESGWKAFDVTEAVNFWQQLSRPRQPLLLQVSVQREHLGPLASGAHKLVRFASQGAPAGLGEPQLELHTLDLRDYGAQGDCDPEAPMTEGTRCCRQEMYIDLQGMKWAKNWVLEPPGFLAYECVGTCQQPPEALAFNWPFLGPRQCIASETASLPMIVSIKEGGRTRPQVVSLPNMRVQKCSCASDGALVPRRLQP

In the case of `COC(=O)[C@]1(Cc2ccccc2)N=C(c2ccc(OCCCO)cc2)O[C@@H]1c1ccccc1N=[N+]=[N-]`, the composite z-score in assay [1] is 1.33; in assay [3] it was 0.123; in assay [4], 0.39; in [5], 0.245; in [6] it was -0.0236; in assay [7] it was -0.0709. Further, the composite z-score in [8] is -0.595; in [9] it was -0.279; in assay [10], 0.0359; in assay [11], 0.165; in [13], -0.0391; in assay [14], -0.122. The composite z-score came to 0.279 in [15]; 1.59 in [16]; 0.209 in [17]; 0.3 in assay [18]; 0.315 in assay [19]; 0.666 in assay [20]. This molecule also yielded a z-score in assay [2] of -3.25. Moreover, the composite Z-score in assay [12] is -0.181 (inactive).

Turning to `O=C1O[C@@H](c2ccccc2)[C@@H](c2ccccc2)N2[C@@H](c3ccc(OCCO)cc3)[C@]3(C(=O)Nc4ccc(C#CCCO)cc43)[C@@H](C(=O)NC[C@H](O)c3ccccc3)[C@H]12`, the composite z-score in assay [1] was 1.4; in [3], 0.25; in assay [4] it was 0.604; in [5] it was 0.174; in [6] it was 0.119; in assay [7], 0.493. The composite z-score in assay [8] was -0.398; in assay [9] it was 1.09; in assay [10] it was 1.24; in [11], -0.517; in assay [13] it was 0.138; in assay [14], -0.143. The composite z-score in [15] is 0.165; in assay [16] it was 1.66; in assay [17] it was 0.822; in assay [18], 1.26; in [19], 0.891; in assay [20], 1.07. In addition, the z-score in [2] was -1.25. Moreover, in assay [12], the composite Z-score was 1.23 (inactive).

As for `[N-]=[N+]=NCc1ccccc1[C@H]1OC(c2ccc(OCCCO)cc2)=N[C@@]1(Cc1ccccc1)C(=O)N1CCCCC1`, the composite z-score in assay [1] was 1.37; in assay [3], 0.198; in assay [4], 1.23; in [5], 0.0298; in [6], 0.195; in assay [7] it was -0.0243. Also, the composite z-score was -0.768 in [8]; 0.249 in assay [9]; 1.43 in [10]; 0.515 in [11]; 0.234 in [13]; -0.133 in assay [14]. The composite z-score is 0.591 in [15]; 2.32 in assay [16]; 0.284 in assay [17]; 1.29 in assay [18]; -0.237 in assay [19]; 1.08 in assay [20]. For the same molecule, the z-score in assay [2] is -2.55. Besides, in assay [12], the composite Z-score is -0.34 (inactive).

Turning to `CCC(CC)C(O)C1C=CC2C(=O)N(c3ccccc3)C(=O)C2N1Nc1ccccc1` (stereo not given), the composite z-score in assay [1] was 1.29; in [3] it was 0.0874; in assay [4], 1.58; in [5], 0.415; in assay [6], 0.216; in assay [7], -0.16. Further, the composite z-score came out at 2.01 in [8]; 0.671 in [9]; 1.02 in assay [10]; 0.803 in [11]; 0.708 in assay [13]; 0.272 in assay [14]. Moreover, the composite z-score in [15] is 0.491; in assay [16], 2.44; in assay [17] it was 0.383; in assay [18] it was 1.31; in assay [19], 0.0429; in assay [20], 1.16. The molecule further had a z-score in [2] of 0.372. For the same molecule, in [12], the composite Z-score is 0.62 (inactive).

For `C=C(CCCC)/C(=C/C[C@H](OC(C)=O)c1ccc(OCCO)cc1)c1cnc2ccccc2c1`, the composite z-score in assay [1] is 1.43; in assay [3], 0.52; in assay [4], -0.185; in [5], -0.378; in assay [6] it was -0.101; in assay [7], -0.0035. Besides, the composite z-score in assay [8] was -0.483; in assay [9], 0.491; in assay [10], 1.85; in [11], 0.466; in [13], 0.116; in assay [14], -0.108. In addition, the composite z-score in assay [15] worked out at 0.471; in assay [16], 1.2; in assay [17], 0.117; in assay [18], 1.31; in assay [19], 1.05; in assay [20], 0.817. The z-score in [2] is -2.43. In addition, the composite Z-score in assay [12] was 0.0474 (inactive).

Consider `COc1ccc([Si](C)(C)[C@H]2[C@H](CC(=O)N3CCC[C@H]3CO)O[C@@]3(C(=O)N(Cc4cccc(N5CCOC5=O)c4)c4ccccc43)[C@@H]2C)cc1`, for which the composite z-score in [1] was 1.23; in assay [3], 1.05; in assay [4], -0.133; in assay [5], -0.834; in assay [6], -0.124; in assay [7], -0.0553. For the same molecule, the composite z-score in assay [8] is 0.0258; in [9], 0.368; in [10] it was 1.58; in assay [11] it was -0.185; in assay [13], -0.095; in assay [14], -0.151. Further, the composite z-score stood at 0.334 in assay [15]; 0.626 in [16]; 0.218 in assay [17]; 1.26 in assay [18]; 1.36 in [19]; 0.996 in [20]. The molecule further had a z-score in [2] of -2.44. In addition, the composite Z-score in [12] was -0.0054 (inactive).
